BCR signal inh: inhibitors of chronic active B-cell receptor signaling; hit rate 0.05% among 340,000; ABC-DLBCL IkBa-CBG/CBR reporter, luminescence ratio, 4 h; AID 493014; Potency, µM (top dose mostly 46.1 µM), without a hit: top-dose activity change, negative = inhibition, most hits filed as inhibitors; active = well fitted inhibition curve with a large enough effect in the signal ratio, with a control signal flat, not every such curve was filed as active; inconclusive = small, poorly fitted or top-dose-only effect, or effect the other way, or a change in a side signal; the % refers to the signal ratio;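 note: plate controls were basal doxycycline-induced cells for no effect and cells given 10 µM MG132 for full effect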
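TMD8 human ABC-DLBCL cells with doxycycline-inducible IκBα–green luciferase fusion and unfused red luciferase, in 0.5% FBS medium; compounds up to 46 uM, 4 h at 37C. Green/red luminescence ratio, filter-overlap corrected, fitted to concentration-response curves.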
USP2a block: inhibitors of human ubiquitin-specific protease USP2a; O75604; USP2 core, Ub-CHOP2 coupled fluorogenic reporter, 485/531; Potency, µM (doses to about 38.3 µM), without a hit: top-dose activity change, negative = inhibition, usual class: inhibitors; hit rate 0.01% among 330,000;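 note: plate controls were DMSO wells for no effect and full inhibition by NEM control for full effect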
Target sequence (O75604 whole entry, looked up): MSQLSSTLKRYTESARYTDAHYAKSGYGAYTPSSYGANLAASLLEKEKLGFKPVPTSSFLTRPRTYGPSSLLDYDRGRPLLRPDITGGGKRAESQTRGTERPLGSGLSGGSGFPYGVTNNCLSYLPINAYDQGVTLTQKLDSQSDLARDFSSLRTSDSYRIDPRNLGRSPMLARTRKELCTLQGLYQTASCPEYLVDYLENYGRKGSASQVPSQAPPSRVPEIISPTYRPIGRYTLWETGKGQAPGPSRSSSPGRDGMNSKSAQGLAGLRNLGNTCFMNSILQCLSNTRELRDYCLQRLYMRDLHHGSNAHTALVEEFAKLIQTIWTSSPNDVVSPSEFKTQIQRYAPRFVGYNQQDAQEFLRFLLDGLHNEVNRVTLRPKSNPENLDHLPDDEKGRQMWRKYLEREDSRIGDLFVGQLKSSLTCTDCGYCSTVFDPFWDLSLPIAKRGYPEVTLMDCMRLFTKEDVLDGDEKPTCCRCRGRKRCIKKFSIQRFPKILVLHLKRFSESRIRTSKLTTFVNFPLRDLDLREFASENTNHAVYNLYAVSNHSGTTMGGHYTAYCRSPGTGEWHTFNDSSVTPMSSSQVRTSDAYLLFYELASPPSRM
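Deubiquitinase activity read as fluorescence (485/531 nm) after Ub-CHOP2 cleavage activates the enterokinase reporter on its substrate; USP2 core 10nM, Ub-CHOP2 and substrate 25nM each, 30min compound preincubation then 60min RT; data normalized to NEM, curves fitted.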
KAT2A inh: GCN5L2 (KAT2A) acetyltransferase inhibition | GCN5L2 HAT assay, ThioGlo1 CoA-SH fluorescence | Potency, µM (doses to about 58.9 µM), without a hit: at the top dose activity change, negative = inhibition, actives largely listed as inhibitors | hit rate 0.21% among 390,000
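Free CoA generated was detected with ThioGlo1 (50uM) fluorescence at Ex340nm/Em540nm, read immediately and after 20 min at room temperature. Enzyme, 20 nM in HEPES pH 7.5 buffer, saw compounds 15 min before adding 75uM H3(1-25) peptide and 70uM acetyl-CoA.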
RGS4 inh: inhibitors of human regulator of G protein signaling 4 | P49798 | Transcreener GDP fluorescence polarization, RGS4-accelerated GTP hydrolysis | Potency, µM (doses to about 114 µM), for the others: at the highest dose activity change, negative = inhibition, actives largely listed as inhibitors | hit rate 0.039% among 390,000; note: nearly all actives have a fitted effect of over 75% in size
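MLSMR compounds (23 nl, pin-transferred) preincubated 10 min at room temperature with a 500nM (2x) first reagent, then RGS4 at 900nM (2x) plus Transcreener GDP mix added; fluorescence polarization (620/688 nm) read before and after 90 min at 30 °C.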
Eya2 inh: Eya2 (human) phosphatase inhibition. AID 488837. O00167. recombinant Eya2, OMFP fluorescence dephosphorylation (OMFP is methylfluorescein phosphate). Potency, µM (titrated, usually from 76.9 µM), inactives show at the top dose activity, negative = inhibition, hits mostly inhibitors. hit rate 0.006% among 330,000
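Eya2 protein (added as 0.2 uM solution) was preincubated with compound for 10 min at ambient temperature in 50 mM HEPES pH 7.5, 50 mM NaCl, 5 uM MgCl2, 0.05% BSA, 1 mM DTT. OMFP (added at 50 uM) then reacted 10 min; fluorescence read at 485/525 nm.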
uPA generation: cell surface uPA generation inhibition | cell surface uPA generation assay, qHTS | hit rate 0.31% among 330,000 | Potency, µM (highest dose often 38.3 µM), for inactives: at the top dose activity change, negative = inhibition, hits mostly inhibitors; active = well fitted inhibition curve with a large enough effect; inconclusive = small, poorly fitted or top-dose-only effect; inactive = no such curve, though single readings can be large or run the other way; tested in mouse RAW 264.7 cells; note: nearly all actives have a fitted effect of over 55% in size
Active calls of the source: *; u = inconclusive; x = no result given; ! = not confirmed by another sample; [ ] = another dose, or the depositor's remark. Shown are actives, neighbours in structure and some others; about 0.52% of the full set was active somewhere. Unless noted, calls come from the whole dose curve; as a rule, active = well fitted curve in the direction sought with a large enough effect; inconclusive = small, poorly fitted or top-dose-only effect, or another doubt; inactive = no such curve, though single readings can be large; an effect the other way counts as inactive or inconclusive. Unless noted, % is set by controls: 0 for no effect and ±100 for the full control effect; potency is the fitted concentration of half-maximal effect.

SMILES | BCR signal inh | USP2a block | KAT2A inh | RGS4 inh | Eya2 inh | uPA generation
O=C(NC(=C(Cl)Cl)S(=O)(=O)c1ccc(Cl)cc1)c1ccccc1 | 6.9% | -0.6% | 0.7% | -3.5% | -14.1% | 8.91µM*
Cc1cc(C)cc(NC(=O)C2CC(=O)N(c3ccccc3)C2)c1 (centres undefined) | x | x | 0.2% | -10.8% | x | x
COc1cc2ccc(=O)oc2cc1O | 7.2% | 1.0% | 31.6µM*! | -19.4% | 7.7% | -10.3%
Cc1cccc(N2CCN(C(=O)c3ccc4c(c3)NC(=O)C(CSCc3cccc(F)c3)N4)CC2C)c1 (centres undefined) | -13.4% | 2.2% | 14.1µM* | u | 11.2% | -24.7%
CN(Cc1ccc(Cl)cc1)C(=O)CCl | u | 2.1% | -7.8% | -17.5% | 7.0% | 7.94µM*
COc1ccc(CCn2c(C)cc(C(=O)CCl)c2C)cc1OC | u | 0.3% | 1.2% | 15.3% | -9.5% | 8.91µM*
O=C(Nc1nnc(C2CC2)o1)c1ccc(S(=O)(=O)N2CCCc3ccccc32)cc1 | -2.0% | -6.8% | -11.9% | 0.3% | 2.8% | 6.31µM*
CC(C)(C)c1ccc(S(=O)(=O)c2cnc(SCC(=O)Nc3ccc4c(c3)OCCO4)[nH]c2=O)cc1 | x | x | u | 7.0% | x | x
COc1ccc(-n2c3c(cc(-c4nc(-c5ccc(Cl)cc5)cs4)c2=O)C(=O)CC(C)(C)C3)cc1Cl | x | x | -9.1% | 5.5% | x | x
CC(Oc1ccc2cc(-c3ccccc3)c(=O)oc2c1)C(=O)NCC1CCC(C(=O)O)CC1 (centres undefined) | 27.5% | 1.0% | 31.6µM* | -12.0% | 2.4% | -16.9%
COc1cc2c(cc1OC)CN(C(=O)/C=C/c1cccs1)CC2 | u | 5.2% | -0.3% | -3.2% | 7.7% | 3.16µM*
Cn1nnnc1Sc1ncnc2scc(-c3cccc(Br)c3)c12 | -0.6% | 1.1% | 0.0% | -7.0% | 18.6% | 8.91µM*
C=C1c2cccc(O)c2C(=O)C2C(=O)[C@]3(O)C(=O)C(C(N)=O)C(=O)[C@@H](N(C)C)[C@@H]3[C@@H](O)[C@H]12 (some centres undefined) | -0.1% | 7.08µM* | 7.94µM* | -130.3% | -2.4% | 17.5%
O=C(Nc1ccccc1C(=O)O)c1ccc(NC(=O)C2CC2)cc1 | -1.9% | 1.9% | -2.1% | -42.9% | -5.3% | 7.94µM*
Cc1cccc(-c2nc3cc(NC(=O)COc4ccccc4F)ccc3o2)c1 | x | x | -2.3% | -8.9% | x | x
Cc1ccc(-c2nc3cnccn3c2Nc2ccc(C(C)C)cc2)o1 | x | x | x | -111.4% | x | x
CSc1c(CC(=O)Nc2ccccc2)n(C)c2ccccc12 | 0.3% | -1.9% | -2.0% | 3.2% | 4.2% | u
CCSc1n[nH]c(=S)s1 | 15.2% | -0.8% | 31.6µM* | -35.3% | -14.0% | 1.7%
Cc1cccc(CCN=c2c([N+](=O)[O-])nn(-c3ccccc3)n2O)c1 | u | 0.4% | -8.1% | 14.7% | -6.1% | u
CC/C(=C(/c1ccccc1)c1ccc(OCCN(C)C)cc1)c1ccccc1 | x | x | 8.8% | x | x | x
CC1=CC(C)(C)N(C(=O)CSc2nnc(N)s2)c2c(C)cc(C)cc21 | -6.5% | 0.3% | 3.98µM* | -13.2% | -21.1% | 3.8%
CC(=O)N1N=C(c2ccc(NS(=O)(=O)c3ccccc3)cc2)CC1c1ccco1 (centres undefined) | u | 0.7% | -12.6% | -25.5% | -4.7% | 0.708µM*
Cc1ccc(/C=C/C(=O)NC2=NCCS2)cc1 | u | -0.5% | -7.7% | 8.4% | 1.6% | 10µM*
COc1ccccc1/C=C/C1(C(=O)NC2CCCC2)CC(=O)N1c1ccccc1 (centres undefined) | u | -9.7% | 3.6% | 14.2% | 8.2% | 2.82µM*
COc1ccc2nc(NC(=O)c3ccccc3F)sc2c1 | u | 2.0% | 1.7% | 2.9% | -7.7% | 10µM*
SMILES | BCR signal inh | USP2a block | KAT2A inh | RGS4 inh | Eya2 inh | uPA generation
COc1ccc(C(=O)O/N=C(\N)c2ccc(OC)c(OC)c2)c(OC)c1 | u | -8.9% | -23.2% | -18.1% | 23.5% | u
C[C@@H]1C[C@H]2[C@@H]3CCC4=CC(=O)C=C[C@]4(C)[C@@]3(F)C(O)C[C@]2(C)[C@@]1(O)C(=O)CO (some centres undefined) | x | x | x | 9.5% | x | x
O=C(c1ccc(N2C(=O)C3CCCCC3C2=O)cc1)N1CCCCC1 (centres undefined) | -0.1% | 1.2% | -4.2% | -0.9% | -3.8% | -0.7%
Cc1ccc(/C=C/c2onc(C)c2S(=O)(=O)N2CCC(C(=O)NCC(C)c3ccccc3)CC2)cc1 (centres undefined) | x | x | 3.0% | 3.5% | x | x
CC1=C(c2ccc(C)c(C)c2)S(=O)(=O)N=C1N1CCC(C(=O)NCCc2ccc(Cl)cc2)CC1 | x | x | -11.6% | 2.1% | x | x
Cc1ccc(S(=O)(=O)C(NC(=O)c2ccccc2)=C(Cl)Cl)cc1 | x | x | x | 15.8%[11.4 µM] | x | -16.4%
COc1cc(/C=C/C(=O)OC(C)C(=O)Nc2c(C)n(C)n(-c3ccccc3)c2=O)ccc1O (centres undefined) | 1.3% | 1.3% | -3.8% | 7.6% | -33.2% | 3.0%
O=C(O)c1ccccc1O[C@@H]1O[C@H](C(=O)O)[C@@H](O)[C@H](O)[C@H]1O | x | x | -0.8% | x | x | x
Cc1ccc(C)n1Cc1ccc(C(=O)O)cc1 | -10.8% | u | 15.8µM* | -35.7% | -27.0% | x
CC(=O)N1N=C(c2cccc(NS(=O)(=O)c3ccc(C)cc3)c2)CC1c1ccco1 (centres undefined) | u | -1.6% | -22.3% | -9.6% | 1.7% | -1.4%
CCCCCc1ccc(OCCCC[n+]2ccccc2)c(CCCCC)c1 | u | -8.4% | -4.8% | -17.9% | -3.5% | -12.4%
CC(C)C[C@H](NC(=O)[C@H](Cc1c[nH]c2ccccc12)NC(=O)[C@H](CCCCN)NC(=O)CNC(=O)[C@H](CC(C)C)NC(=O)[C@H](CO)NC(=O)[C@@H](N)Cc1cnc[nH]1)C(=O)NCC(=O)N[C@@H](Cc1cnc[nH]1)C(=O)N1CCC[C@H]1C(=O)N[C@@H](CC(=O)O)C(=O)N[C@@H](CCCCN)C(=O)N[C@@H](Cc1ccccc1)C(=O)O | x | x | -0.3% | x | x | x
Cc1ccc2c(c1)C(=O)C(=O)N2Cc1ccc(Br)cc1 | -12.7% | 1.9% | -3.7% | u | 2.0% | 4.47µM*
Cc1c(C(=O)NN2CCCCC2)nn(-c2ccc(Cl)cc2Cl)c1-c1ccc(Cl)cc1 | x | x | 33.9% | x | x | x
